Results from PubChem BioAssay AID623944 (Vanderbilt Specialized Chemistry Center, 2012).
The source made the active and inactive calls. How the calls were made is not given here.

Test: PubChem AID 623944
Conditions: Ricerca radioligand binding panel, % inhibition, at 10 µM, stronger effect = higher value

O=C(Nc1ccc(N(Cc2ccsc2)C(=O)Cn2nnc3ccccc32)cc1)C1CC1
inhibition (GABA-A flunitrazepam site inhibition): 22% | inhibition (adenosine A3 binding inhibition): 20% | inhibition (androgen receptor binding inhibition): 42% | inhibition: 75% (inactive) | inhibition (cannabinoid CB1 binding inhibition): 25% | inhibition (dopamine D2S binding inhibition): 4% | inhibition (dopamine transporter binding inhibition): 12% | inhibition (hERG binding inhibition): 15% | inhibition (kappa opioid binding inhibition): 20% | inhibition (muscarinic M1 binding inhibition): -7% | inhibition (norepinephrine transporter binding inhibition): 18% | inhibition (serotonin transporter binding inhibition): -1% | inhibition (sigma receptor binding inhibition): 42%
